Rows were chosen to be rich in hits. Some 27% of all compounds tested hit in one or more screens of this group.
sEH act = increases human soluble epoxide hydrolase activity | P34913 | purified human sEH enzymatic activity, activator screen | activation, % at 2 µM | 0.04% of 91,000 active; in the data active = activation above about 37%
CYP2C19 inhib = blocks human cytochrome P450 2C19. AID 778. P33261. inhibition, % at 5 µM. 21% of 96,000 active. CYP2C19 Supersomes, luciferin-H EGE luminescence, 30 min;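 active = CYP2C19 inhibition above a set limit at 5 µM in the primary screen, cut at about 50% in these data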;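 note: plate controls were negative control wells for no effect and 2.5 mM tranylcypromine positive control for full effect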
Target sequence (P33261 whole entry, looked up): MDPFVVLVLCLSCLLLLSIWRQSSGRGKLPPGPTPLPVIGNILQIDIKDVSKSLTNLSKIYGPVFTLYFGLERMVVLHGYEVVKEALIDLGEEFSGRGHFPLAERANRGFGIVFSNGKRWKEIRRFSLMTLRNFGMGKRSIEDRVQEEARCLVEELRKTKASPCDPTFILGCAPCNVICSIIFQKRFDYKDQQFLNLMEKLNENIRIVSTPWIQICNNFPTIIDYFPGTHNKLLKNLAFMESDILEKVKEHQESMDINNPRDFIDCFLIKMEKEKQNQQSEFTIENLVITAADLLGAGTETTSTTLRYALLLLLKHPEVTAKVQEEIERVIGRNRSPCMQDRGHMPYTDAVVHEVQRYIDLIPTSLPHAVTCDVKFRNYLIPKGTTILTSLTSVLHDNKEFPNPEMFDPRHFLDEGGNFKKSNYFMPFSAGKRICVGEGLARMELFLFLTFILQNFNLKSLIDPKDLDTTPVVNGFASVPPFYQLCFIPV
CYP2C19 act = activators of human cytochrome P450 2C19 | activation factor at 5 µM | 96,000 tested, under 10 active | recombinant CYP2C19, luciferin-H EGE luminescence; active compounds read high; 0 = fully inhibited enzyme, 1 = untreated enzyme | AID 1025;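 active = activation factor of at least 2 at 5 µM in the primary screen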;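 note: 0 = wells with 2.5 mM tranylcypromine and 1 = vehicle-only wells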
sEH inh = inhibitors of human soluble epoxide hydrolase; P34913; inhibition, % at 2 µM; AID 707; recombinant human sEH enzymatic activity assay; 0.34% of 91,000 active; in the data active = inhibition above about 80%
CYP2C9 activ = CYP2C9 (human) activation; P11712; 1.4% of 96,000 active; activation factor at 5 µM; AID 1024; recombinant CYP2C9, luciferin-H conversion, luminescence; active compounds read high; factor 1 = untreated enzyme, 0 = blocked;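 active = activation factor of 2 or more for CYP2C9 at a 5 µM dose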;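 note: 0 = sulfaphenazole-blocked wells and 1 = vehicle-only wells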
CYP2C9 inh = blocks human cytochrome P450 2C9 | P11712 | 20% of 96,000 active | AID 777 | CYP2C9 Supersomes, luciferin-H conversion, luminescence | inhibition, % at 5 µM;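 active = blocking of liver enzyme CYP2C9 beyond about 50% at 5 µM, limit read from the data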
Starred values were filed as active, the others as inactive.

For COc1ccc(C(=O)c2coc3ccc(O)c(CN4CCCCC4)c23)cc1 the results were sEH act -1, CYP2C19 inhib 40, CYP2C19 act 0.6, sEH inh 0, CYP2C9 activ 0.8 and CYP2C9 inh 19.
Screening CCC(=O)N1c2ccccc2NC2=C(C(=O)CCC2)C1c1cccnc1 (centres undefined) returned CYP2C19 inhib 5, CYP2C19 act 0.9, CYP2C9 activ 0.7 and CYP2C9 inh 33.
`COc1ccc(NC(=O)CCc2ccccc2)cc1NC(=O)c1ccco1` gave sEH act -6, CYP2C19 inhib 62*, CYP2C19 act 0.4, sEH inh 4, CYP2C9 activ 0.3 and CYP2C9 inh 66*.
For COC(=O)c1ccc(Cn2nc(C(F)(F)F)cc2C)cc1 the results were sEH act -5, CYP2C19 inhib 69*, CYP2C19 act 0.3, sEH inh 8, CYP2C9 activ 0.7 and CYP2C9 inh 27.
CCCCCn1c(N(C)Cc2ccccc2)nc2c1c(=O)[nH]c(=O)n2C was read as sEH act 8, CYP2C19 inhib 4, CYP2C19 act 1, sEH inh -9, CYP2C9 activ 0.8 and CYP2C9 inh 18.
Clc1ccc(NNc2ccnc3cc(Cl)ccc23)cc1 was read as sEH act -4, CYP2C19 inhib 66*, CYP2C19 act 0.3, sEH inh 8, CYP2C9 activ 0.2 and CYP2C9 inh 80*.
`O=c1c2c3c(sc2n2cnnc2n1Cc1ccccc1)CN(Cc1ccccc1)CC3` gave sEH act -3, CYP2C19 inhib 66*, CYP2C19 act 0.3, sEH inh 2, CYP2C9 activ 0.3 and CYP2C9 inh 74*.
`COc1cccc(NC(=O)CSc2nccn2-c2cccc(OC)c2)c1` gave sEH act -10, CYP2C19 inhib 61*, CYP2C19 act 0.4, sEH inh 10, CYP2C9 activ 0.7 and CYP2C9 inh 26.
CCCOC(=O)c1ccc(Oc2c(-c3ccc(OC)cc3O)n[nH]c2C)cc1 was read as sEH act -4, CYP2C19 inhib 46, CYP2C19 act 0.5, sEH inh 3, CYP2C9 activ 0.2 and CYP2C9 inh 83*.
`S=c1[nH]nc(CSCc2ccccc2Cl)n1-c1ccccc1` gave sEH act 7, CYP2C19 inhib 72*, CYP2C19 act 0.3, sEH inh -9, CYP2C9 activ 0.2 and CYP2C9 inh 76*.
Screening COc1ccc(NC(=O)CCNS(=O)(=O)c2ccc3c(c2)CCC(=O)N3)cc1 returned sEH act -8, CYP2C19 inhib 30, CYP2C19 act 0.7, sEH inh 5, CYP2C9 activ 0.6 and CYP2C9 inh 41.
Cc1ccc(-c2csc(=S)n2CC(=O)OCC(=O)NCc2ccc(F)cc2)cc1 was read as sEH act 5, CYP2C19 inhib 80*, CYP2C19 act 0.2, sEH inh -4, CYP2C9 activ 0.1 and CYP2C9 inh 87*.
Screening O=C(CSc1nnnn1C1CCCC1)NCc1ccc2c(c1)OCO2 returned sEH act -2, CYP2C19 inhib 36, CYP2C19 act 0.6, sEH inh 3, CYP2C9 activ 0.4 and CYP2C9 inh 61*.
`COc1ccccc1N1CCN(C(=O)c2cc3c(s2)CCC3)CC1` gave sEH act -15, CYP2C19 inhib 36, CYP2C19 act 0.6, sEH inh 16, CYP2C9 activ 0.5 and CYP2C9 inh 47.
Nc1cc(-c2ccccc2)nn1Cc1ccc(Cl)cc1 was read as sEH act 4, CYP2C19 inhib 93*, CYP2C19 act 0.1, sEH inh -4, CYP2C9 activ 0.2 and CYP2C9 inh 75*.
`CCn1c(SCC(=O)N(C(C)C)C(C)C)nnc1-c1cc2ccccc2cc1O` gave sEH act -3, CYP2C19 inhib 65*, CYP2C19 act 0.4, sEH inh 3, CYP2C9 activ 0.4 and CYP2C9 inh 57*.
Screening O=C(c1ccc(O)cc1)c1ccc(C(=O)c2ccc(O)cc2)cc1 returned sEH act 2, CYP2C19 inhib -5, CYP2C19 act 1.1, sEH inh -4, CYP2C9 activ 0.3 and CYP2C9 inh 69*.
Screening Cn1c2ccccc2c2ncn(Cc3ccco3)c(=O)c21 returned sEH act -12, CYP2C19 inhib 69*, CYP2C19 act 0.3, sEH inh 10, CYP2C9 activ 0.4 and CYP2C9 inh 60*.
For Cc1noc(C)c1C(=O)N1CCN(CCc2ccccc2)CC1 the results were sEH act 6, CYP2C19 inhib 17, CYP2C19 act 0.8, sEH inh -5, CYP2C9 activ 0.9 and CYP2C9 inh 7.
Cc1cccc(N(C)C(=O)COc2cc(=O)n(C)c3ccccc23)c1 was read as CYP2C19 inhib 26, CYP2C19 act 0.7, CYP2C9 activ 1 and CYP2C9 inh 3.
For O=C1NC2(CCCc3ccccc32)C(=O)N1CCOc1ccc(Br)cc1 (centres undefined) the results were sEH act -8, CYP2C19 inhib 5, CYP2C19 act 1, sEH inh 11, CYP2C9 activ 0.8 and CYP2C9 inh 16.
For Cc1cc(C)nc(SCc2nnc(SCC(=O)Nc3ccc(C)c(C)c3)o2)n1 the results were sEH act -8, CYP2C19 inhib 88*, CYP2C19 act 0.1, sEH inh 7, CYP2C9 activ 0.3 and CYP2C9 inh 74*.
Screening Cc1cnc(NC(=O)CSc2nnc(-c3ccccc3)o2)s1 returned sEH act -2 and sEH inh 2.
For C=CCN(C(=O)CCC(=O)Nc1cc(C)on1)C(C(=O)NC1CCCC1)c1cccnc1 (centres undefined) the results were sEH act 7, CYP2C19 inhib 45, CYP2C19 act 0.6, sEH inh -8, CYP2C9 activ 0.3 and CYP2C9 inh 68*.
CCCC(=O)Nc1cccc(NC(=O)CN2CCN(c3ccccc3OC)CC2)c1 was read as CYP2C19 inhib 88*, CYP2C19 act 0.1, CYP2C9 activ 0.2 and CYP2C9 inh 77*.
For Cc1ccc([N+](=O)[O-])cc1N=C(c1cccc(Br)c1)N1CCOCC1 the results were sEH act 4, CYP2C19 inhib 64*, CYP2C19 act 0.4, sEH inh -3, CYP2C9 activ 0.5 and CYP2C9 inh 52*.
Clc1ccc(CSc2nnc(/C=C/c3ccccc3)o2)cc1 was read as sEH act 0, CYP2C19 inhib 9, CYP2C19 act 0.9, sEH inh 2, CYP2C9 activ 0.9 and CYP2C9 inh 14.
`CCC1CCCCN1C(=O)CSc1nc(N)c(NC(=O)c2ccc(OC)c(OC)c2)c(=O)[nH]1` (centres undefined) gave sEH act 2, CYP2C19 inhib -4, CYP2C19 act 1, sEH inh -3, CYP2C9 activ 0.9 and CYP2C9 inh 13.
Screening Cn1c(=O)c2cc(S(=O)(=O)NC(C(=O)NCc3cccnc3)c3ccccc3)ccc2n(C)c1=O (centres undefined) returned sEH act -4, CYP2C19 inhib 29, CYP2C19 act 0.7, sEH inh 4, CYP2C9 activ 0.9 and CYP2C9 inh 13.
